# Laboratory results taken from paper PMC7862700, “An all-to-all approach to the identification of sequence-specific readers for epigenetic DNA modifications on cytosine”.
# What was measured:
# Assay in all cases: DAPPL (digital affinity profiling via proximity ligation, sequencing); 10 mM Tris-HCl pH 7.5, 50 mM NaCl, 1 mM DTT, 4% glycerol, room temperature, 30 min; GST-TFs on glutathione beads, 16-mer random dsDNA library, 0.1% formaldehyde crosslink after washing; high values mean tight binding
# [1] = target: T1, FLI1 (Homo sapiens, UniProt Q01543 1-452); conditions: protein: recombinant; tags: N-terminal GST; dsDNA, one strand shown
# T1 sequence: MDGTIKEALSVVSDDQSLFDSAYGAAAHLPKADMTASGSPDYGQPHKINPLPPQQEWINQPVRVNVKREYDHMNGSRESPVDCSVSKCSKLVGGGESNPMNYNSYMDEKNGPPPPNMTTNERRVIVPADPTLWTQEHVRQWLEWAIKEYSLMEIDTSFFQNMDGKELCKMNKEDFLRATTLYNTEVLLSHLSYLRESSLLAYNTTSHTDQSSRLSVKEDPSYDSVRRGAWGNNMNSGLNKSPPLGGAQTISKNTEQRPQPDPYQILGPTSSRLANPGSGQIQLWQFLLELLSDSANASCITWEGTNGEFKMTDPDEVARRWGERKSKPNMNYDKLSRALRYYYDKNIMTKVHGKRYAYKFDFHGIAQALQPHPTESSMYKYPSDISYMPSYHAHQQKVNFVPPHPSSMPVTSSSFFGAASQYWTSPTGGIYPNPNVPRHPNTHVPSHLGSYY
# Procedure, shortened: (§1)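 Human transcription factors were made in yeast as GST fusions, captured on glutathione beads and barcoded with DNA. With a tag-only sample included, the pool was incubated with 200 nmole of a random double-stranded 16-mer DNA library in Tris/NaCl/DTT/glycerol buffer at room temperature for 30 min, then crosslinked with 0.1% formaldehyde after washing, ligated by proximity, amplified and sequenced. For binding signal, each hexamer's read frequency for a factor is divided by its frequency for the tag-only sample.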
# [2] = target: T2, ELK1 (Homo sapiens, UniProt P19419 1-428); conditions: protein: recombinant; tags: N-terminal GST; dsDNA, one strand shown
# T2 sequence: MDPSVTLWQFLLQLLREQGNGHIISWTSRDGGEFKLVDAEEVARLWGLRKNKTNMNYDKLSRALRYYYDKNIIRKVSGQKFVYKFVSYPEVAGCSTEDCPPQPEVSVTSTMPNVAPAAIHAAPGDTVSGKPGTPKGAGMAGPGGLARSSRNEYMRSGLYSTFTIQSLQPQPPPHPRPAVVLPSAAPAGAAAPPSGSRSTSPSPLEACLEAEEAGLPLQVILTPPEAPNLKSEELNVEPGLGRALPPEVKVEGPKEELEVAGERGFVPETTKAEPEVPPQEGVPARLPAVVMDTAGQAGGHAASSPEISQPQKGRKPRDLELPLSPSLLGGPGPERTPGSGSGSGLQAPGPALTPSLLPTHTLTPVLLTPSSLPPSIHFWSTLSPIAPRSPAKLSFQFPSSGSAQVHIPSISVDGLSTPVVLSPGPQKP
# Procedure, shortened: as §1
# [3] = target: T3, GABPA (Homo sapiens, UniProt Q06546 1-454); conditions: protein: recombinant; tags: N-terminal GST; dsDNA, one strand shown
# T3 sequence: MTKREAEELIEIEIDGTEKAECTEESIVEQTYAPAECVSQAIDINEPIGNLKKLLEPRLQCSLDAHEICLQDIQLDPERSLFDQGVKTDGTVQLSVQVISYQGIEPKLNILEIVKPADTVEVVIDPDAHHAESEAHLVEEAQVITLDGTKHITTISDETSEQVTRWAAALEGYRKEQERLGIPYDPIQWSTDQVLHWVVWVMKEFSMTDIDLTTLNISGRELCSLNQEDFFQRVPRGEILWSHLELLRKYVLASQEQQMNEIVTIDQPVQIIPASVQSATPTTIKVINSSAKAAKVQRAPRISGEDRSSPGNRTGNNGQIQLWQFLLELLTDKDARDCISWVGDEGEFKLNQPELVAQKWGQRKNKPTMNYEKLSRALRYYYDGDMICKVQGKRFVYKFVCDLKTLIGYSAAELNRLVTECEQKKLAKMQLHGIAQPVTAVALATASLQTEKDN
# Procedure, shortened: as §1
# [4] = target: T4, ERG (Homo sapiens, UniProt P11308 1-479); conditions: protein: recombinant; tags: N-terminal GST; dsDNA, one strand shown
# T4 sequence: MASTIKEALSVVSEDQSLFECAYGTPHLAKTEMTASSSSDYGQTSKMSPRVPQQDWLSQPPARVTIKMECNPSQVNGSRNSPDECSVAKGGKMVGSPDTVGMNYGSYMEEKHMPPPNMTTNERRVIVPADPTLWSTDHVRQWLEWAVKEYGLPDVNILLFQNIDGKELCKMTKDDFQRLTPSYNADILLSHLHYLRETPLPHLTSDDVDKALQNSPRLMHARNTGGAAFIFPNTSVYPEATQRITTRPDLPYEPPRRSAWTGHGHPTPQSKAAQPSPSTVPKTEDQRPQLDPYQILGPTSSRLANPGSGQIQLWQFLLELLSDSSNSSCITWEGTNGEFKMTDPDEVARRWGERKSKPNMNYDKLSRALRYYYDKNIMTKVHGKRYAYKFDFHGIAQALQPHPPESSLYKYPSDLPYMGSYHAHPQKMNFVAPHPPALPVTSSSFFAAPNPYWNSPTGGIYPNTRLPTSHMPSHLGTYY
# Procedure, shortened: as §1
# [5] = target: ELF1 (Homo sapiens, UniProt P32519 1-619); conditions: protein: recombinant; tags: N-terminal GST; dsDNA, one strand shown
# Sequence of ELF1 (P32519 whole entry): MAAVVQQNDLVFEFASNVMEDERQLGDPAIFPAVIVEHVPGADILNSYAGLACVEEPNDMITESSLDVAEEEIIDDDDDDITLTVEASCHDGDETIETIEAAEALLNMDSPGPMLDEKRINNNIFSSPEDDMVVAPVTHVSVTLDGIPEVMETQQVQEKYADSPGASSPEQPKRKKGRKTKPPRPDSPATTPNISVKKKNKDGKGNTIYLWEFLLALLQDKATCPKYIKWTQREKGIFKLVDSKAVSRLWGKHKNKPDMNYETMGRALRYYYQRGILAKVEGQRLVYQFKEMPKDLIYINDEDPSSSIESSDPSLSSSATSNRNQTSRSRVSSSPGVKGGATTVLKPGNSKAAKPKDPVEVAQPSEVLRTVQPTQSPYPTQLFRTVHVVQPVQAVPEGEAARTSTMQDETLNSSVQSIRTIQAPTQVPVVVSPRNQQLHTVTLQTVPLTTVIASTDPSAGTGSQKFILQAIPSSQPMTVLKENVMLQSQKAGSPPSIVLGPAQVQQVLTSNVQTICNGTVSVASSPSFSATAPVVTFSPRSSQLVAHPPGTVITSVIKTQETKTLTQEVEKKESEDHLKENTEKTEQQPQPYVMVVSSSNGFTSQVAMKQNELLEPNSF
# Procedure, shortened: as §1
# [6] = target: T5, EHF (Homo sapiens, UniProt Q9NZC4 1-300); conditions: protein: recombinant; tags: N-terminal GST; dsDNA, one strand shown
# T5 sequence: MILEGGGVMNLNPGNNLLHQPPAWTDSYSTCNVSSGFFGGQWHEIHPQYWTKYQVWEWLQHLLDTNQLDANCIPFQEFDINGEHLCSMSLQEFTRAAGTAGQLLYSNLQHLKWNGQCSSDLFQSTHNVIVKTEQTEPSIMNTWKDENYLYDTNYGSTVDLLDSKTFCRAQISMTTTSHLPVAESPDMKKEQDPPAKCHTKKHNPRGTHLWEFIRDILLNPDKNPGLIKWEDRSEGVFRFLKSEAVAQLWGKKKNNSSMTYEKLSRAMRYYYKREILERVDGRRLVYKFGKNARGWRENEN
# Procedure, shortened: as §1
# [7] = target: SPI1 (Homo sapiens, UniProt P17947 1-270); conditions: protein: recombinant; tags: N-terminal GST; dsDNA, one strand shown
# Procedure, shortened: as §1
# [8] = target: SPIB (Homo sapiens, UniProt Q01892 1-262); conditions: protein: recombinant; tags: N-terminal GST; dsDNA, one strand shown
# Sequence of SPIB (Q01892 whole entry): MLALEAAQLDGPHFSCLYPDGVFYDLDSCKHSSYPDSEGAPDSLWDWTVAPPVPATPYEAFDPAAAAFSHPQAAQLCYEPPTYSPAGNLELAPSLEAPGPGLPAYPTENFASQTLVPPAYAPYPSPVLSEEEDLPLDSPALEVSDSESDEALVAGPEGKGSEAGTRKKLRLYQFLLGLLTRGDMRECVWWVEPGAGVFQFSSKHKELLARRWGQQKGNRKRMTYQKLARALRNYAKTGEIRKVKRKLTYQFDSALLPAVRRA
# Procedure, shortened: as §1
# [9] = target: T6, ELK3 (Homo sapiens, UniProt P41970 1-407); conditions: protein: recombinant; tags: N-terminal GST; dsDNA, one strand shown
# T6 sequence: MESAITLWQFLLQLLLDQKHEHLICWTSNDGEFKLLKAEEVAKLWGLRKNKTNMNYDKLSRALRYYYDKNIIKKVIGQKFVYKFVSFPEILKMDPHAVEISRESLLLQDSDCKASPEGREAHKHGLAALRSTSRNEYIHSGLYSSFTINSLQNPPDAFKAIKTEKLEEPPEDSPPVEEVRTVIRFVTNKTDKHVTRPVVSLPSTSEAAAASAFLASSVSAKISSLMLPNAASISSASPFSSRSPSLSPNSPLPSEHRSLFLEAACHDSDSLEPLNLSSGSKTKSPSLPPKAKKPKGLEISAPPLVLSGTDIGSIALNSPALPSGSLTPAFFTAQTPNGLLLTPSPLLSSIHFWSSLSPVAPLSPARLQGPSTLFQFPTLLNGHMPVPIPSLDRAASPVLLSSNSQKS
# Procedure, shortened: as §1
# [10] = target: T7, FEV (Homo sapiens, UniProt Q99581 1-238); conditions: protein: recombinant; tags: N-terminal GST; dsDNA, one strand shown
# T7 sequence: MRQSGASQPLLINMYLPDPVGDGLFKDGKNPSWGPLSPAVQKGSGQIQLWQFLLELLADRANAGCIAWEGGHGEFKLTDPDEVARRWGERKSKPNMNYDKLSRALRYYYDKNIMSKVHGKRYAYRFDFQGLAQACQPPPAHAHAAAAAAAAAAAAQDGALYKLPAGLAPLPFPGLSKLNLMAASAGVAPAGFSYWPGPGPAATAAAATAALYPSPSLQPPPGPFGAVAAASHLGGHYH
# Procedure, shortened: as §1
# [11] = target: ETV5 (Homo sapiens, UniProt P41161 1-510); conditions: protein: recombinant; tags: N-terminal GST; dsDNA, one strand shown
# Sequence of ETV5 (P41161 whole entry): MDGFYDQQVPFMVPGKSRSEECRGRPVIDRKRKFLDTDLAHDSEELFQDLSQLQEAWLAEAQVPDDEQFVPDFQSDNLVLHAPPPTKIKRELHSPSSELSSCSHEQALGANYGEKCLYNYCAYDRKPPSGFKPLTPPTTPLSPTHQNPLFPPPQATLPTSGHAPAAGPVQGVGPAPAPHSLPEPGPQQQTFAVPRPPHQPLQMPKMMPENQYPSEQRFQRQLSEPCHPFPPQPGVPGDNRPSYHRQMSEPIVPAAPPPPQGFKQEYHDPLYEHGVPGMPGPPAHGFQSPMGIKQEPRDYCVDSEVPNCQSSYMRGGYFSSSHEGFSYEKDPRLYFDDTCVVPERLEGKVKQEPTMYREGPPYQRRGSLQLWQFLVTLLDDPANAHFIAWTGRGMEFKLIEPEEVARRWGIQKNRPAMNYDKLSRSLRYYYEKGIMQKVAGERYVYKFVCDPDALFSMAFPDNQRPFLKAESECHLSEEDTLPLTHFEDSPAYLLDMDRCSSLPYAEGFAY
# Procedure, shortened: as §1
# [12] = target: HSF1 (Homo sapiens, UniProt Q00613 1-529); conditions: protein: recombinant; tags: N-terminal GST; chain copies: 3; dsDNA, one strand shown
# Sequence of HSF1 (Q00613 whole entry): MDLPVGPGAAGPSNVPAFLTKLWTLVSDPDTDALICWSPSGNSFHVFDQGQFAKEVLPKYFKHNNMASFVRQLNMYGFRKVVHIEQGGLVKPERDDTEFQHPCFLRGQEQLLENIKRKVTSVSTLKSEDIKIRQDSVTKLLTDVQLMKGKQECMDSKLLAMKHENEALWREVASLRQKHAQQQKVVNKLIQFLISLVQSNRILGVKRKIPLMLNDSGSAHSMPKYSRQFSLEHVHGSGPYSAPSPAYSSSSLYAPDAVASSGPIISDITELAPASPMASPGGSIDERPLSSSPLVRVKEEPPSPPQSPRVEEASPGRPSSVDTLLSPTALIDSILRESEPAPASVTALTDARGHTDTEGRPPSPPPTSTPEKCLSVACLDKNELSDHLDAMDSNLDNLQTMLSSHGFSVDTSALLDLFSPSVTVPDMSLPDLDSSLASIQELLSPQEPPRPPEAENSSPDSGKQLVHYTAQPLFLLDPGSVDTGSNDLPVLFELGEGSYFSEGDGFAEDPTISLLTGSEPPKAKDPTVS
# Procedure, shortened: as §1
# [13] = target: T8, SPIC (Homo sapiens, UniProt Q8N5J4 1-248); conditions: protein: recombinant; tags: N-terminal GST; dsDNA, one strand shown
# T8 sequence: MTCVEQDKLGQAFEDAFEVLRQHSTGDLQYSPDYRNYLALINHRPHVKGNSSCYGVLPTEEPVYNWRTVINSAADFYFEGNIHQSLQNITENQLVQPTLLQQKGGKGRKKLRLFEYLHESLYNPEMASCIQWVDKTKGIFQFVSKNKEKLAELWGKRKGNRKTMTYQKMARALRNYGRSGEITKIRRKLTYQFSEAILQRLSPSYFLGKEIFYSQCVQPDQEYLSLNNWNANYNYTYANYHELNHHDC
# Procedure, shortened: as §1
# [14] = target: ELF4 (Homo sapiens, UniProt Q99607 1-663); conditions: protein: recombinant; tags: N-terminal GST; dsDNA, one strand shown
# Sequence of ELF4 (Q99607 whole entry): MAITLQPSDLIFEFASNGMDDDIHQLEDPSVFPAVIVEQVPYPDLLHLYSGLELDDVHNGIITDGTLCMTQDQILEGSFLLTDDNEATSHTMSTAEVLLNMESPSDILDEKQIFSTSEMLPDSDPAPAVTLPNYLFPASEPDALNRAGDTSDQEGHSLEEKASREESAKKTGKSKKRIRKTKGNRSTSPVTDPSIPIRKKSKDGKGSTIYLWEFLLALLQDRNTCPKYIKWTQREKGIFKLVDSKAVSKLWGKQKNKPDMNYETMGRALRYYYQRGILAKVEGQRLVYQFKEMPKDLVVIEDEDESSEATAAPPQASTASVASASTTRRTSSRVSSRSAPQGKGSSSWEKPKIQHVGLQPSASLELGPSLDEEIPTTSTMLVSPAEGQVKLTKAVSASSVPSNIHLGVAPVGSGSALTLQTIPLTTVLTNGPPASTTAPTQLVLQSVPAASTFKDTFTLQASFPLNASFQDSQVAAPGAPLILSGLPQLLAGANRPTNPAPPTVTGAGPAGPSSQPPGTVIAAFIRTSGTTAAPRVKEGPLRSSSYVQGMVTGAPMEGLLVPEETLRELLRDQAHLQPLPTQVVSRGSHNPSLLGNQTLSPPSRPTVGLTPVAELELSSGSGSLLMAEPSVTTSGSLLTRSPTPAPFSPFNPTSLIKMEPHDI
# Procedure, shortened: as §1
# [15] = target: T9, ELK4 (Homo sapiens, UniProt P28324-2 1-405); conditions: protein: recombinant; tags: N-terminal GST; dsDNA, one strand shown
# T9 sequence: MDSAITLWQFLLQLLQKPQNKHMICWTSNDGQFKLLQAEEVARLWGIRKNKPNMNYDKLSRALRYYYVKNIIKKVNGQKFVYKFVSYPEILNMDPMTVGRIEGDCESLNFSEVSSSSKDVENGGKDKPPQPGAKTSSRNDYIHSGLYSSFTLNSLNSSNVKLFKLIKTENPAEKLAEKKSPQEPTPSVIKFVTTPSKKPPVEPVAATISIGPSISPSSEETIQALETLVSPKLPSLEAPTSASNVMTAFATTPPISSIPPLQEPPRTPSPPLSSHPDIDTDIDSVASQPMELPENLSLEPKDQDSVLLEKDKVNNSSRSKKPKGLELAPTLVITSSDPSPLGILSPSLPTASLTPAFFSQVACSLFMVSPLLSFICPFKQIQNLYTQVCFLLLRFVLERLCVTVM
# Procedure, shortened: as §1
# [16] = target: T10, ETV2 (Homo sapiens, UniProt O00321 1-342); conditions: protein: recombinant; tags: N-terminal GST; dsDNA, one strand shown
# T10 sequence: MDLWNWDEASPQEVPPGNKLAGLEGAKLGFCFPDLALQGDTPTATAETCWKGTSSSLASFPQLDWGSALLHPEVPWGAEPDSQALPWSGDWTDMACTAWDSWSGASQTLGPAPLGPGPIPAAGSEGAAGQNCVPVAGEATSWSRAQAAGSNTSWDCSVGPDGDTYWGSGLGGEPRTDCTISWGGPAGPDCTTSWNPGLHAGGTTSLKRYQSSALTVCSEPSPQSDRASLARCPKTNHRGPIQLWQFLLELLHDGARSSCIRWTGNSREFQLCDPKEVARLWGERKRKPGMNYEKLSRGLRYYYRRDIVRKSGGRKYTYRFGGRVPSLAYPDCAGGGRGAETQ
# Procedure, shortened: as §1
# [17] = target: T11, ELF3 (Homo sapiens, UniProt P78545 1-371); conditions: protein: recombinant; tags: N-terminal GST; dsDNA, one strand shown
# T11 sequence: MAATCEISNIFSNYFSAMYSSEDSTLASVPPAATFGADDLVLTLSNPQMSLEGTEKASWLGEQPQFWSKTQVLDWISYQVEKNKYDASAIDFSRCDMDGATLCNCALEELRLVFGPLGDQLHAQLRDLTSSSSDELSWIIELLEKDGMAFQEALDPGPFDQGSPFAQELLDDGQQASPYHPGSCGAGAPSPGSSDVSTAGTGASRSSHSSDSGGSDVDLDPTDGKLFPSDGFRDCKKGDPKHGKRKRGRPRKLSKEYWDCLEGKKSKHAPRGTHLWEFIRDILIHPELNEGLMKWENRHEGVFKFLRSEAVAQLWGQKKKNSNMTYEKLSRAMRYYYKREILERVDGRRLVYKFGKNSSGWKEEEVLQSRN
# Procedure, shortened: as §1
# [18] = target: CRX (Homo sapiens, UniProt O43186 1-299); conditions: protein: recombinant; tags: N-terminal GST; dsDNA, one strand shown
# Sequence of CRX (O43186 whole entry): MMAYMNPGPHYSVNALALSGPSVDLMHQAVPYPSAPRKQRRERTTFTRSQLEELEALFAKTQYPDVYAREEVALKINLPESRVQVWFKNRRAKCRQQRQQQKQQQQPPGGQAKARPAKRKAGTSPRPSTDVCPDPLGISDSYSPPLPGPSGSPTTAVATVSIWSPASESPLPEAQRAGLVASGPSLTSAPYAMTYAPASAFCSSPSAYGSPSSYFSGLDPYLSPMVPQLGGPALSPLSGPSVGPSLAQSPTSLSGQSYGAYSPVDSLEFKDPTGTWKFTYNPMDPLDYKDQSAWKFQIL
# Procedure, shortened: as §1
# [19] = target: ETV1 (Homo sapiens, UniProt P50549 1-477); conditions: protein: recombinant; tags: N-terminal GST; dsDNA, one strand shown
# Sequence of ETV1 (P50549 whole entry): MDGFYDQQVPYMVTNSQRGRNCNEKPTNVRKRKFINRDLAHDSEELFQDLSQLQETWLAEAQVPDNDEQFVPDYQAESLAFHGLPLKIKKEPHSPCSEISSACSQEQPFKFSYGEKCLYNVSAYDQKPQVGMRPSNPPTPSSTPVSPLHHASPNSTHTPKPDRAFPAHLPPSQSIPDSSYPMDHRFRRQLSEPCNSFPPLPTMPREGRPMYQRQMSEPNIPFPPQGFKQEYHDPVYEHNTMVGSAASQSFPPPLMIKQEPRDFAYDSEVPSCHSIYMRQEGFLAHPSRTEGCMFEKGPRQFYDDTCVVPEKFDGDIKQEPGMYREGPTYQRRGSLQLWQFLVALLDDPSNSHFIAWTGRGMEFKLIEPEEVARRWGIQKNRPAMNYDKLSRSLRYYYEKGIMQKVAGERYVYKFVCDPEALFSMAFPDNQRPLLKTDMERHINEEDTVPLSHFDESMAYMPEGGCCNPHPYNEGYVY
# Procedure, shortened: as §1
sequence,measurement,setting,value
TCTACC,binding signal,[1],"1.54 fold enrichment (6-mer frequency, TF over GST control)"
same,binding signal,[2],"1.67 fold enrichment (6-mer frequency, TF over GST control)"
same,binding signal,[3],"1.58 fold enrichment (6-mer frequency, TF over GST control)"
same,binding signal,[4],"1.61 fold enrichment (6-mer frequency, TF over GST control)"
same,binding signal,[5],"1.59 fold enrichment (6-mer frequency, TF over GST control)"
same,binding signal,[6],"1.61 fold enrichment (6-mer frequency, TF over GST control)"
same,binding signal,[7],"1.54 fold enrichment (6-mer frequency, TF over GST control)"
same,binding signal,[8],"1.68 fold enrichment (6-mer frequency, TF over GST control)"
same,binding signal,[9],"1.43 fold enrichment (6-mer frequency, TF over GST control)"
same,binding signal,[10],"1.52 fold enrichment (6-mer frequency, TF over GST control)"
same,binding signal,[11],"1.52 fold enrichment (6-mer frequency, TF over GST control)"
same,binding signal,[12],"1.67 fold enrichment (6-mer frequency, TF over GST control)"
same,binding signal,[13],"1.53 fold enrichment (6-mer frequency, TF over GST control)"
same,binding signal,[14],"1.56 fold enrichment (6-mer frequency, TF over GST control)"
same,binding signal,[15],"1.48 fold enrichment (6-mer frequency, TF over GST control)"
same,binding signal,[16],"1.39 fold enrichment (6-mer frequency, TF over GST control)"
same,binding signal,[17],"1.53 fold enrichment (6-mer frequency, TF over GST control)"
same,binding signal,[18],"1.44 fold enrichment (6-mer frequency, TF over GST control)"
same,binding signal,[19],"1.57 fold enrichment (6-mer frequency, TF over GST control)"
